Test results taken from PubChem BioAssay (NCATS).
Where “and” joins values, the source holds several entries; their conditions need not be identical. Equal values may be shown once. Inconclusive results are not listed. Entries that show only a call come without a potency. Calls of active or inactive are those of the source. Calls follow the shape of the dose curve; as a rule, active = well fitted curve in the direction sought with a large enough effect; inconclusive = small, poorly fitted or top-dose-only effect, or another doubt; inactive = no such curve, though single readings can be large; an effect the other way counts as inactive or inconclusive.

Experiments:
[1] = qHTS of pediatric cancer cell lines to identify multiple opportunities for drug repurposing: Primary screen for A673 cells (AID 1347092); also: nearly all actives have a fitted effect of over 45% in size
Method in brief: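 A673 cells (500-1,000 cells/well) were treated 48 hours at 37 degrees C with compounds at 11-point (0.78 nM to 46 µM) or 8-point (0.59 nM to 46 µM) dilutions. Viability read by CellTiter-Glo luminescence; concentration-response curves fitted.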

[2] = qHTS of pediatric cancer cell lines to identify multiple opportunities for drug repurposing: Primary screen for SK-N-MC cells (AID 1347093)
Method in brief: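 Metabolically active cells were quantified by ATP-dependent luminescence (CellTiter-Glo, 15 min at room temperature) following 48 h treatment. Cells had been plated at 500-1,000 per well and settled for 5 h beforehand.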

[3] = qHTS of pediatric cancer cell lines to identify multiple opportunities for drug repurposing: Primary screen for BT-37 cells (AID 1347094)
Method in brief: (§1)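 500-1,000 cells/well; 5 h pre-incubation 37 °C/5% CO2; compound pinned; 48 h; CellTiter-Glo, 15 min RT; luminescence. MIPE 11-pt from 0.78 nM, NPC 8-pt from 0.59 nM final. Bortezomib 2.3 µM final as positive control.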

[4] = qHTS of pediatric cancer cell lines to identify multiple opportunities for drug repurposing: Primary screen for NB-EBc1 cells (AID 1347095)
Method in brief: as §1

[5] = qHTS of pediatric cancer cell lines to identify multiple opportunities for drug repurposing: Primary screen for U-2 OS cells (AID 1347096); also: nearly all actives have a fitted effect of over 50% in size
Method in brief: (§2)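 Cells (500-1,000/well) in growth media were settled 5 h at 37 degrees C, then given compounds for 48 h. Viability was read as CellTiter-Glo luminescence. Primary runs used MIPE at 11 points (0.78 nM-46 µM) and NPC at 8 points (0.59 nM-46 µM); follow-ups used 11 points.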

[6] = qHTS of pediatric cancer cell lines to identify multiple opportunities for drug repurposing: Primary screen for Saos-2 cells (AID 1347097); also: nearly all actives have a fitted effect of over 40% in size
Method in brief: as §1

[7] = qHTS of pediatric cancer cell lines to identify multiple opportunities for drug repurposing: Primary screen for LAN-5 cells (AID 1347100)
Method in brief: as §2

[8] = qHTS of pediatric cancer cell lines to identify multiple opportunities for drug repurposing: Primary screen for BT-12 cells (AID 1347101); also: nearly all actives have a fitted effect of over 25% in size
Method in brief: (§3)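 Cells (500-1,000/well) rested 5 h, then received compounds for 48 h; metabolically active cells were measured by CellTiter-Glo luminescence. Final concentrations spanned up to 46 µM (MIPE, 11-point) or 0.59 nM-46 µM (NPC, 8-point) in primary screens, 11-point in follow-ups.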

[9] = qHTS of pediatric cancer cell lines to identify multiple opportunities for drug repurposing: Primary screen for SK-N-SH cells (AID 1347098); also: nearly all actives have a fitted effect of over 65% in size
Method in brief: as §3

[10] = qHTS of pediatric cancer cell lines to identify multiple opportunities for drug repurposing: Primary screen for NB1643 cells (AID 1347099); also: nearly all actives have a fitted effect of over 50% in size
Method in brief: as §1
Potency is read from the fitted curve at half-maximal effect.

Compound	Potency [1]	Potency [2]	Potency [3]	Potency [4]	Potency [5]	Potency [6]	Potency [7]	Potency [8]	Potency [9]	Potency [10]
O=C(N[C@H](CO)[C@H](O)c1ccc([N+](=O)[O-])cc1)C(Cl)Cl	inactive	inactive	inactive	inactive	inactive	inactive	inactive	inactive		
CCN1CCCC1CNC(=O)c1cc(S(N)(=O)=O)ccc1OC (centres undefined)	inactive	inactive	inactive	inactive	inactive	inactive	inactive	inactive	inactive	
Cn1nnc2c(C(N)=O)ncn2c1=O	inactive	inactive	inactive		inactive	inactive	inactive	inactive	inactive	inactive
CN(C)c1ccc(C(=C2C=CC(=[N+](C)C)C=C2)c2ccc(N(C)C)cc2)cc1	1.06 µM (active) and 93.5 nM (active)	1.06 µM (active)	1.23 µM (active) and 685 nM (active)	2.99 µM (active) and 935 nM (active)		2.11 µM (active) and 418 nM (active)	1.68 µM (active) and 526 nM (active)	1.38 µM (active) and 611 nM (active)	1.09 µM (active) and 2.41 µM (active)	3.35 µM (active) and 7.43 µM (active)
CCn1cc(C(=O)O)c(=O)c2cc(F)c(N3CCNCC3)cc21	inactive	inactive	inactive	inactive	inactive	inactive	inactive	inactive	inactive	
CCN(C)C(=O)Oc1cccc([C@H](C)N(C)C)c1	inactive		inactive	inactive	inactive	inactive	inactive	inactive	inactive	inactive
CCOC(=O)c1ccc(C#Cc2ccc3c(c2)C(C)(C)CCS3)nc1	23.5 µM (active)	18.7 µM (active)	inactive	inactive	inactive			inactive	inactive	
NC(=O)c1ccc2[nH]ccc2c1	inactive	inactive	inactive	inactive	inactive		inactive	inactive	inactive	inactive
CC(N)C12CC3CC(CC(C3)C1)C2 (centres undefined)	inactive		inactive	inactive	inactive	inactive	inactive	inactive	inactive	inactive
O=C(O)CSCC(=O)NC1CCSC1=O (centres undefined)	inactive		inactive	inactive	inactive	inactive	inactive	inactive	inactive	inactive
CS(=O)(=O)c1ccc([C@@H](O)[C@@H](CO)NC(=O)C(Cl)Cl)cc1	inactive	inactive	inactive	inactive	inactive	inactive	inactive	inactive	inactive	
COC(=O)Nc1nc2ccc(Sc3ccccc3)cc2[nH]1	1.06 µM (active) and 935 nM (active)	841 nM (active) and 590 nM (active)	1.74 µM (active) and 3.06 µM (active)	0.469 µM (active)	13.3 µM (active)	841 nM (active) and 2.35 µM (active)	1.32 µM (active)	1.74 µM (active) and 4.32 µM (active)	inactive	
Cc1ncc([N+](=O)[O-])n1CCO	inactive		inactive	inactive	inactive	inactive	inactive	inactive	inactive	inactive
O=C(NCC1CN(c2ccc(N3CCOCC3=O)cc2)C(=O)O1)c1ccc(Cl)s1 (centres undefined)	inactive		inactive	inactive	inactive	inactive	inactive		inactive	inactive
COc1cc2nc(N3CCCN(C)CC3)nc(NC3CCN(Cc4ccccc4)CC3)c2cc1OC	3.72 µM (active)	6.62 µM (active)	13.7 µM (active)	23.5 µM (active)		7.43 µM (active)	8.33 µM (active)	10.9 µM (active)	9.61 µM (active)	9.35 µM (active)
Cc1nnc(C(=O)NC(C)(C)c2nc(C(=O)NCc3ccc(F)cc3)c(O)c(=O)n2C)o1	inactive	inactive	inactive	inactive	inactive	inactive	inactive	inactive	inactive	
Cc1cccc(Nc2ccncc2S(=O)(=O)NC(=O)NC(C)C)c1	inactive		inactive	inactive	inactive	inactive	inactive	inactive	inactive	inactive
CO[C@@H]1[C@@H](OC(N)=O)[C@@H](O)[C@H](Oc2ccc3c(O)c(NC(=O)c4ccc(O)c(CC=C(C)C)c4)c(=O)oc3c2C)OC1(C)C	inactive	inactive	inactive		inactive	inactive	inactive	inactive	inactive	inactive
COC(c1ccccc1)(c1ccccc1)[C@H](Oc1nc(C)cc(C)n1)C(=O)O	inactive		inactive	inactive	inactive	inactive	inactive	inactive	inactive	inactive
CC(C)OC(=O)C(C(=O)OC(C)C)=C1SC=CS1	inactive	inactive	inactive	inactive	inactive	inactive	inactive	inactive	inactive	
Nc1[nH]c(=O)ncc1F	inactive	inactive			inactive	inactive		inactive	inactive	inactive

Compound	Potency [1]	Potency [2]	Potency [3]	Potency [4]	Potency [5]	Potency [6]	Potency [7]	Potency [8]	Potency [9]	Potency [10]
CCN[C@H]1C[C@H](C)S(=O)(=O)c2sc(S(N)(=O)=O)cc21	inactive	inactive	inactive	inactive	inactive	inactive	inactive	inactive	inactive	
O=C(O)c1cc(=O)[nH]c(=O)[nH]1	inactive	inactive	inactive	inactive	inactive	inactive	inactive	inactive		inactive
NC(=O)c1cccnc1	inactive	inactive	inactive	inactive	inactive		inactive	inactive	inactive	inactive
NC(N)=NC(N)=NCCc1ccccc1	8.41 µM (active) and 5.9 µM (active)	inactive		inactive	inactive	inactive	inactive	19.3 µM (active)	inactive	inactive
N[C@@H](C(=O)N[C@@H]1C(=O)N2C(C(=O)O)=C(Cl)CS[C@H]12)c1ccccc1	inactive	inactive	inactive	inactive	inactive	inactive	inactive	inactive	inactive	
Oc1c(Cl)cc(Cl)c2cccnc12	2.66 µM (active) and 9.35 µM (active)	4.73 µM (active) and 9.35 µM (active)	24.6 µM (active) and 27.3 µM (active)	2.99 µM (active) and 7.43 µM (active)		16.6 µM (active)	5.96 µM (active) and 18.7 µM (active)	27.6 µM (active) and 30.6 µM (active)	3.86 µM (active) and 30.4 µM (active)	2.66 µM (active) and 6.62 µM (active)
COc1cc(NS(=O)(=O)c2ccc(N)cc2)nc(OC)n1	inactive		inactive	inactive	inactive	inactive	inactive	inactive	inactive	inactive
Nc1nc(F)nc2c1ncn2[C@@H]1O[C@H](CO)[C@@H](O)[C@@H]1O	0.743 µM (active)	33.5 nM (active) and 332 nM (active)	0.863 µM (active)	841 nM (active) and 1.05 µM (active)		150 nM (active) and 935 nM (active)	11.9 µM (active) and 469 nM (active)	1.53 µM (active)		0.372 µM (active)
CC[C@H](NC(C)C)[C@H](O)c1ccc(O)c2[nH]c(=O)ccc12	inactive	inactive	inactive	inactive	inactive	inactive	inactive	inactive	inactive	
O=C(O)c1cccnc1	inactive		inactive	inactive	inactive	inactive	inactive	inactive	inactive	inactive
CN1CCCC(n2nc(Cc3ccc(Cl)cc3)c3ccccc3c2=O)CC1 (centres undefined)	0.935 µM (active)	0.833 µM (active)	2.43 µM (active)	1.18 µM (active)	9.35 µM (active)	2.35 µM (active)	0.662 µM (active)	2.73 µM (active)	27.3 µM (active) and 4.82 µM (active)	
O=S(=O)(c1cccc2cnccc12)N1CCCNCC1	18.7 µM (active)	inactive	inactive	inactive	inactive		inactive	inactive		inactive
CC(=O)[C@H]1CC[C@H]2[C@@H]3CCC4=CC(=O)CC[C@]4(C)[C@H]3CC[C@]12C	1.18 µM (active)	0.526 µM (active)		inactive	inactive			24.3 µM (active)	12.1 µM (active)	2.96 µM (active)
CCCOc1ccc(C(=O)OCCN(CC)CC)cc1N	inactive	inactive	inactive	inactive	inactive	inactive	inactive	inactive	inactive	
CC(C)OC(=O)OCOP(=O)(CO[C@H](C)Cn1cnc2c(N)ncnc21)OCOC(=O)OC(C)C	inactive	11.8 µM (active) and 15 µM (active)	inactive	inactive	inactive	inactive	inactive			
C[C@@H]1C[C@H]2[C@@H]3CCC4=CC(=O)C=C[C@]4(C)[C@@]3(Cl)[C@@H](O)C[C@]2(C)[C@@]1(OC(=O)c1ccco1)C(=O)CCl	0.59 µM (active)		21.7 µM (active)	11.8 µM (active)	14.8 µM (active)	14.8 µM (active)	10.5 µM (active)	27.6 µM (active) and 9.68 µM (active)	19.2 µM (active)	2.64 µM (active)
C1CCC(C(CC2CCCCN2)C2CCCCC2)CC1 (centres undefined)	10.6 µM (active) and 23.5 µM (active)		34.7 µM (active) and 30.6 µM (active)	26.4 µM (active)	inactive	13.3 µM (active) and 33.2 µM (active)		5.5 µM (active) and 30.6 µM (active)	15.4 µM (active)	21.1 µM (active)
NC(=O)N1c2ccccc2CC(=O)c2ccccc21	inactive		inactive	inactive	inactive	inactive	inactive	inactive	inactive	
CN(CCOc1ccc(CC2SC(=O)NC2=O)cc1)c1ccccn1 (centres undefined)	inactive		inactive	inactive	inactive	inactive	inactive	inactive	inactive	
COc1ccccc1OCC(O)COC(N)=O (centres undefined)	inactive		inactive	inactive	inactive	inactive	inactive	inactive	inactive	inactive
